# Measured values: ChEMBL document CHEMBL1961873, “Compounds: GSK PKIS; Assays: Nanosyn kinase panel” (2012)
# Target: Receptor tyrosine-protein kinase erbB-4 (Homo sapiens) (UniProt Q15303)
# Settings: at 0.1 µM
# Chain of Receptor tyrosine-protein kinase erbB-4 (Homo sapiens) (Q15303 whole entry): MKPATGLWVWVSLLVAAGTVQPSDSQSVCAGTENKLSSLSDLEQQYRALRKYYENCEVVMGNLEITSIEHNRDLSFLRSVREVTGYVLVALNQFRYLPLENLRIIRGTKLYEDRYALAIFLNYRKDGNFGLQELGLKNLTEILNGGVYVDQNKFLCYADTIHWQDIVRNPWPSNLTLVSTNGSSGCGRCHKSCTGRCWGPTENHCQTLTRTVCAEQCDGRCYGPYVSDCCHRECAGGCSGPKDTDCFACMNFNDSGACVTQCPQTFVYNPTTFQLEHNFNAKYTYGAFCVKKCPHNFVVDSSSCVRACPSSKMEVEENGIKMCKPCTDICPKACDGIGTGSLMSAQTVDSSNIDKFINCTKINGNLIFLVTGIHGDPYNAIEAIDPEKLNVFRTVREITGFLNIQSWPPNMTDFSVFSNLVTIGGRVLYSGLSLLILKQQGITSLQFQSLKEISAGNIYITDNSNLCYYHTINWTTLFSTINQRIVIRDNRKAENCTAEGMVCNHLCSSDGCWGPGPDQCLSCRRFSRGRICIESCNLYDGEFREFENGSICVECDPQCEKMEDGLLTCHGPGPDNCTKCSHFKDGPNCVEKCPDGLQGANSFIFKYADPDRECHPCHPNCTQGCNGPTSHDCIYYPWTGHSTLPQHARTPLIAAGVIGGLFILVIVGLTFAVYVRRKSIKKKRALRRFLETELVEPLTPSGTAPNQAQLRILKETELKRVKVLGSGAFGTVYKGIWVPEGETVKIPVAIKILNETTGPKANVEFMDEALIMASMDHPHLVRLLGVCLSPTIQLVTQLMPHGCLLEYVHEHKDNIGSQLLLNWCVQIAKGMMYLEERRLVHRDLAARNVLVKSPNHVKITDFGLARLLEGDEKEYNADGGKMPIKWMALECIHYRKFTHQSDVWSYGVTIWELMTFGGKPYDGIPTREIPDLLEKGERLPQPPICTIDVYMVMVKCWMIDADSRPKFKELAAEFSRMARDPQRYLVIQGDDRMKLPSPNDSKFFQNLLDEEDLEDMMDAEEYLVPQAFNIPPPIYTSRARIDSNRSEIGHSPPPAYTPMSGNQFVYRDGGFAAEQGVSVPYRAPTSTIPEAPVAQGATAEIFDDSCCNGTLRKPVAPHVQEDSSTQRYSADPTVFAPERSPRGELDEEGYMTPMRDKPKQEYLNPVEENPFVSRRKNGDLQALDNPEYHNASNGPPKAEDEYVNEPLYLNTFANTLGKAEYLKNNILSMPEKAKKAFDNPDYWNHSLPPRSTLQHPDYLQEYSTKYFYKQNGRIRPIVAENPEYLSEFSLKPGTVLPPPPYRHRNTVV
row,Structure (SMILES),inhibition [%]
1,CN(C)C(=O)O[C@@H]1CN[C@@H](C#Cc2cc3ncnc(Nc4ccc(OCc5cccc(F)c5)c(Cl)c4)c3s2)C1,107
2,N#Cc1c(NC(=O)c2ccccc2F)sc2c1CCCC2,-2.08
3,Cc1ccc2c(-c3ccnc(Nc4ccc5c(c4)OCCO5)n3)c(-c3ccc(C(F)(F)F)cc3)nn2n1,3.46
4,COc1cccc(-n2nc(C)c3c(N/N=C(\C)c4ccncc4)ncnc32)c1,0.79
5,NS(=O)(=O)c1ccc(N/N=C2\C(=O)Nc3ccc(Cl)cc32)cc1,4.78
6,CCOc1nccc2c1nc(-c1nonc1N)n2CC,6.98
7,c1ccc(Nc2ncc(-c3ccccc3)o2)cc1,11
8,Cc1cc(Cl)cc2c1NC(=O)C2=NNc1ccc(S(N)(=O)=O)cc1,6.08
9,O=C1Nc2ccccc2/C1=C/Nc1ccc2[nH]c(=O)[nH]c2c1,9.76
10,Nc1nccc(-c2c(-c3ccc(F)cc3)ncn2CCCN2CCOCC2)n1,12.4
11,[O-][S+]1CCN(Cc2ccc(-c3ccc4ncnc(Nc5ccc(OCc6ccccc6)c(Cl)c5)c4c3)o2)CC1,69.6
12,NS(=O)(=O)c1cccc(-c2cc3ccncc3cc2OCc2ccccc2)c1,8.81
13,CCCN1CCCC(c2ccc(Nc3nc(Nc4cc(F)ccc4C(N)=O)c4cc[nH]c4n3)c(OC)c2)C1 (stereo not given),36.3
14,OCc1ccc(-c2nc(-c3ccccn3)c(-c3ccc4c(c3)OCO4)[nH]2)cc1,11.6
15,COc1ccc(-c2nn3ncccc3c2-c2ccnc(Nc3cccc(C(F)(F)F)c3)n2)cc1,25.8
16,O=C1Nc2ccc(-c3cccnc3)cc2C1=Cc1cc(Br)c(O)c(Br)c1,9.94
17,CN(C)c1cc2c(Nc3ccc4c(cnn4Cc4ccccc4)c3)ncnc2cn1,91.1

row,Structure (SMILES),inhibition [%]
1,CCS(=O)(=O)c1ccc(OC)c(Nc2nccc(N(C)c3ccc4c(C)n[nH]c4c3)n2)c1,18.5
2,COC(=O)c1cncc(/C=C/c2c(C)cc(O)cc2C)c1,7.72
3,O=S(=O)(CCOCc1ccc(-c2ccc3ncnc(Nc4ccc(OCc5cccc(F)c5)c(Cl)c4)c3c2)o1)c1ccccc1,27.5
4,O=C(Nc1ccc(Oc2ccc3[nH]c(NC(=O)c4ccco4)nc3c2)cc1)Nc1cc(C(F)(F)F)ccc1F,-1.74
5,Cc1cc(-c2ccccn2)cc(C)c1/C=C/c1cncc(-c2nn[nH]n2)c1,8.8
6,Cc1cc(O)cc(C)c1/C=C/c1cncc(C(=O)N(C)C)c1,9.24
7,CS(=O)(=O)Nc1cccc(-c2ccc3c(NC(=O)C4CC4)n[nH]c3c2)c1,6.04
8,CN(C)CCCn1c(-c2nonc2N)nc2cnccc21,17.3
9,CCn1c(-c2nonc2N)nc2c(C#CC(C)(C)O)nc(OCCNC)cc21,4.11
10,Cc1ccc2c(c1)/C(=N/Nc1ccc(S(N)(=O)=O)cc1)C(=O)N2,6.45
11,Cc1ccc2c(-c3ccnc(Nc4cccc(C(F)(F)F)c4)n3)c(-c3ccccc3)nn2n1,40.4
12,FC(F)(F)c1ccc(-c2nn3ncccc3c2-c2ccnc(Nc3ccc4c(c3)OCCO4)n2)cc1,6.46
13,Cc1ccc(Nc2ccnc(Nc3cccc(C(N)=O)c3)n2)cc1O,6.84
14,COc1cc2ncnc(Nc3ccc4c(cnn4Cc4ccccc4)c3)c2cc1OC,83.7
15,Cc1nc(-c2ccccc2)n2nc(NCCCN3CCOCC3)ncc12,5.53
16,COc1ccc2ncnc(Nc3ccc(OCc4ccccc4)cc3)c2c1,56.2

# Target: Receptor tyrosine-protein kinase erbB-4 (Homo sapiens) (UniProt Q15303)
# Settings: at 1 µM
row,Structure (SMILES),inhibition [%]
1,CN(C)C(=O)O[C@@H]1CN[C@@H](C#Cc2cc3ncnc(Nc4ccc(OCc5cccc(F)c5)c(Cl)c4)c3s2)C1,130
2,N#Cc1c(NC(=O)c2ccccc2F)sc2c1CCCC2,0.66
3,Cc1ccc2c(-c3ccnc(Nc4ccc5c(c4)OCCO5)n3)c(-c3ccc(C(F)(F)F)cc3)nn2n1,16.3
4,COc1cccc(-n2nc(C)c3c(N/N=C(\C)c4ccncc4)ncnc32)c1,-0.06
5,CCOc1nccc2c1nc(-c1nonc1N)n2CC,18
6,c1ccc(Nc2ncc(-c3ccccc3)o2)cc1,16
7,Cc1cc(Cl)cc2c1NC(=O)C2=NNc1ccc(S(N)(=O)=O)cc1,6.7
8,O=C1Nc2ccccc2/C1=C/Nc1ccc2[nH]c(=O)[nH]c2c1,15.3
9,Nc1nccc(-c2c(-c3ccc(F)cc3)ncn2CCCN2CCOCC2)n1,31.7
10,[O-][S+]1CCN(Cc2ccc(-c3ccc4ncnc(Nc5ccc(OCc6ccccc6)c(Cl)c5)c4c3)o2)CC1,84.3
11,NS(=O)(=O)c1cccc(-c2cc3ccncc3cc2OCc2ccccc2)c1,9.16
12,CCCN1CCCC(c2ccc(Nc3nc(Nc4cc(F)ccc4C(N)=O)c4cc[nH]c4n3)c(OC)c2)C1 (stereo not given),75
13,OCc1ccc(-c2nc(-c3ccccn3)c(-c3ccc4c(c3)OCO4)[nH]2)cc1,12.7
14,COc1ccc(-c2nn3ncccc3c2-c2ccnc(Nc3cccc(C(F)(F)F)c3)n2)cc1,83.1
15,O=C1Nc2ccc(-c3cccnc3)cc2C1=Cc1cc(Br)c(O)c(Br)c1,14.9
16,CN(C)c1cc2c(Nc3ccc4c(cnn4Cc4ccccc4)c3)ncnc2cn1,94.6

row,Structure (SMILES),inhibition [%]
1,CCS(=O)(=O)c1ccc(OC)c(Nc2nccc(N(C)c3ccc4c(C)n[nH]c4c3)n2)c1,60.5
2,COC(=O)c1cncc(/C=C/c2c(C)cc(O)cc2C)c1,10
3,O=S(=O)(CCOCc1ccc(-c2ccc3ncnc(Nc4ccc(OCc5cccc(F)c5)c(Cl)c4)c3c2)o1)c1ccccc1,82.6
4,O=C(Nc1ccc(Oc2ccc3[nH]c(NC(=O)c4ccco4)nc3c2)cc1)Nc1cc(C(F)(F)F)ccc1F,-5.16
5,Cc1cc(-c2ccccn2)cc(C)c1/C=C/c1cncc(-c2nn[nH]n2)c1,21.3
6,Cc1cc(O)cc(C)c1/C=C/c1cncc(C(=O)N(C)C)c1,7.51
7,CS(=O)(=O)Nc1cccc(-c2ccc3c(NC(=O)C4CC4)n[nH]c3c2)c1,8.34
8,CN(C)CCCn1c(-c2nonc2N)nc2cnccc21,16.3
9,CCn1c(-c2nonc2N)nc2c(C#CC(C)(C)O)nc(OCCNC)cc21,7.02
10,Cc1ccc2c(c1)/C(=N/Nc1ccc(S(N)(=O)=O)cc1)C(=O)N2,7.37
11,Cc1ccc2c(-c3ccnc(Nc4cccc(C(F)(F)F)c4)n3)c(-c3ccccc3)nn2n1,79
12,FC(F)(F)c1ccc(-c2nn3ncccc3c2-c2ccnc(Nc3ccc4c(c3)OCCO4)n2)cc1,43.5
13,Cc1ccc(Nc2ccnc(Nc3cccc(C(N)=O)c3)n2)cc1O,20.2
14,COc1cc2ncnc(Nc3ccc4c(cnn4Cc4ccccc4)c3)c2cc1OC,94
15,Cc1nc(-c2ccccc2)n2nc(NCCCN3CCOCC3)ncc12,11.3
16,COc1ccc2ncnc(Nc3ccc(OCc4ccccc4)cc3)c2c1,85.1
